Results taken from PubChem BioAssay (Tox21).
Activity calls are given as the source filed them. Unless noted, calls come from the whole dose curve; as a rule, active = well fitted curve in the direction sought with a large enough effect in the repeat runs; inconclusive = weak or mixed curves; inactive = no such curve, though single readings can be large; an effect the other way counts as inactive or inconclusive.

Experiments:
[1] = target: Acetylcholinesterase (Homo sapiens) (UniProt P22303); test: Acetylcholinesterase (AChE) small molecule antagonists: fluorescence cell-based qHTS assay (AID 1347398; calls by dose curve; note: nearly all actives have a fitted effect of over 50% in size; note: potency is the fitted concentration of half-maximal effect); conditions: Potency: AChE activity; outcome: AChE activity
Summary of the method: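 Homogeneous quantitative HTS format. SH-SY5Y cells seeded at 2,000 per well settle overnight at 37 C. Compound pretreatment runs 30 min (37 C, 5% CO2); substrate/probe mix then reacts 40 min at RT before reading 490/520 nm.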

[2] = target: Acetylcholinesterase (Homo sapiens) (UniProt P22303); test: Acetylcholinesterase (AChE) small molecule antagonists: enzyme-based qHTS assay with human liver microsomes (AID 1347399; calls by dose curve; note: nearly all actives have a fitted effect of over 60% in size); conditions: Potency: qHTS inhibition; outcome: qHTS inhibition
Summary of the method: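 Recombinant human AChE (50 mU/mL in the enzyme mix) and human liver microsomes (0.25 mg/mL final) were preincubated with compound and NADPH (0.25 mg/mL final) for 30 min at 37 C. Acetylthiocholine/DTNB was then added; thiocholine was read colorimetrically after 10 min at room temperature.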

[3] = target: Aryl hydrocarbon receptor (Homo sapiens) (UniProt P35869); test: qHTS assay to identify small molecule that activate the aryl hydrocarbon receptor (AhR) signaling pathway (AID 743085);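 note: HG2L7.5c1 human HepG2 liver cells with stably integrated DRE-driven firefly reporter; series mostly up to about 70 µM; nearly all actives have a fitted effect of over 15% in size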
Summary of the method: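 HepG2 cells stably carrying a 20-DRE firefly luciferase reporter (HG2L7.5c1) treated with compound for 24 hr at 37C. Luciferase read by ONE-Glo luminescence, with CellTiter-Fluor viability read first.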

[4] = qHTS assay for small molecules that induce genotoxicity in human embryonic kidney cells expressing luciferase-tagged ATAD5 (AID 651632); note: nearly all actives have a fitted effect of over 15% in size
Summary of the method: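 Quantitative HTS in HEK293T expressing luciferase-tagged ATAD5, whose levels rise upon DNA damage. Exposure ran 16 hr at 37C and 5% CO2, with luminescence read 30 min after Amplite addition at room temperature.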

[5] = qHTS assay for small molecules that induce genotoxicity in human embryonic kidney cells expressing luciferase-tagged ATAD5 - cell viability (AID 651634; calls by dose curve; note: nearly all actives have a fitted effect of over 25% in size)
Summary of the method: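 After 15.5 hr incubation with compound at 37C, 5% CO2, HEK293T ATAD5-luciferase cells received CellTiter-Fluor reagent; fluorescence intensity was quantified following 30 min at 37C.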

[6] = qHTS assay to test for compound auto fluorescence at 590 nm (red) in HepG2 cells (AID 720674)
Summary of the method: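 1 hr compound incubation on HepG2 cells, 37 C, 5% CO2; plate read ex 540 nm / em 590 nm; intensities reported as Rose Bengal sodium equivalents.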

[7] = qHTS assay to test for compound auto fluorescence at 535 nm (green) in HepG2 cells (AID 720675)
[8] = qHTS assay to test for compound auto fluorescence at 460 nm (blue) in HEK293 cells (AID 720678)
Summary of the method: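 Auto fluorescence in the blue band was quantified as triamterene equivalency. HEK293 cells were seeded at 2,000/well, dosed after a 4-5 hr attachment, and kept overnight at 37C before the 405/460 nm reading.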

[9] = qHTS assay to test for compound auto fluorescence at 590 nm (red) in HEK293 cells (AID 720679)
Summary of the method: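 Autofluorescence equivalency to Rose Bengal sodium, 540/590nm, in HEK293 cells exposed overnight to 23 nL compound per well.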

[10] = qHTS assay to test for compound auto fluorescence at 535 nm (green) in HEK293 cells (AID 720680)
[11] = qHTS assay to test for compound auto fluorescence at 460 nm (blue) in HEK293 cell free culture (AID 720681)
Summary of the method: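 Blue fluorescence (Ex 405/Em 460 nm, triamterene-equivalent) was read immediately after pin transfer of compound or DMSO into medium (DMEM, 10% FBS) without cells.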

[12] = qHTS assay to test for compound auto fluorescence at 535 nm (green) in HEK293 cell free culture (AID 720682)
Summary of the method: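 Green-label autofluorescence (485 nm excitation, 535 nm emission) measured on compound added to cell-free culture medium (DMEM, 10% FBS). Output is expressed relative to fluorescein.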

[13] = qHTS assay to test for compound auto fluorescence at 590 nm (red) in HEK293 cell free culture (AID 720683)
Summary of the method: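 Red-channel autofluorescence of compounds in culture medium (DMEM, 10% FBS), no cells, measured at 540/590 nm. Rose Bengal sodium is the reference fluorophore for equivalence.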

[14] = qHTS assay to test for compound auto fluorescence at 590 nm (red) in HepG2 cell free culture (AID 720684)
Summary of the method: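 No cells present: MEM + 10% FBS only. Compound pinned in, red label read (540/590 nm). Activity = fluorescence equivalent to Rose Bengal sodium.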

[15] = qHTS assay to test for compound auto fluorescence at 460 nm (blue) in HepG2 cell free culture (AID 720685)
Summary of the method: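 Cell-free plates of MEM plus 10% FBS received 23 nL compound or DMSO vehicle; blue-channel (405/460 nm) intensity scored against triamterene as reference fluorophore.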

[16] = qHTS assay to test for compound auto fluorescence at 535 nm (green) in HepG2 cell free culture (AID 720686)
[17] = qHTS assay to test for compound auto fluorescence at 460 nm (blue) in HepG2 cells (AID 720687)
Summary of the method: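 Blue-channel autofluorescence (Ex/Em 405/460 nm, triamterene-equivalent) was measured after 1 hr compound exposure at 37 C, 5% CO2. Cells were HepG2, plated overnight at 37 C in MEM plus 10% FBS.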

[18] = target: Glucocorticoid receptor (Homo sapiens) (UniProt P04150); test: qHTS assay to identify small molecule agonists of the glucocorticoid receptor (GR) signaling pathway (AID 720691; active = well fitted activation curve with a large enough effect in the signal ratio in the repeat runs, not every such curve was filed as active; inconclusive = weak or mixed curves, or effect the other way; inactive = no such curve, though single readings can be large or run the other way; the % refers to the signal ratio)
Summary of the method: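 Cells: GR-bla HeLa, endogenous GR with stably integrated GRE-beta-lactamase reporter. Treatment 18 h, 37 C, compounds delivered in DMSO. Detection via LiveBLAzer B/G FRET substrate, 2 h RT, fluorescence intensity.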

[19] = target: Glucocorticoid receptor (Homo sapiens) (UniProt P04150); test: qHTS assay to identify small molecule antagonists of the glucocorticoid receptor (GR) signaling pathway (AID 720692; active = well fitted inhibition curve with a large enough effect in the signal ratio in the repeat runs, not every such curve was filed as active; inconclusive = weak or mixed curves, or effect the other way; inactive = no such curve, though single readings can be large or run the other way; the % refers to the signal ratio; note: potency is the fitted concentration of half-maximal effect)
Summary of the method: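 Quantitative HTS in antagonist format: HeLa cells expressing endogenous GR and a stably integrated GRE-bla reporter, stimulated with 5 nM dexamethasone (final) alongside test compounds for 18 h.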

[20] = qHTS assay for identifying genotoxic compounds that show differential cytotoxicity against isogenic chicken DT40 cell lines with known DNA damage response pathways - Rev3 mutant cell line (AID 743014); note: potency is the fitted concentration of half-maximal effect; nearly all actives have a fitted effect of over 55% in size
[21] = qHTS assay for identifying genotoxic compounds that show differential cytotoxicity against isogenic chicken DT40 cell lines with known DNA damage response pathways - Rad54/Ku70 mutant cell line (AID 743015); note: potency is the fitted concentration of half-maximal effect; nearly all actives have a fitted effect of over 60% in size
[22] = qHTS assay to identify small molecule antagonists of the androgen receptor (AR) signaling pathway - cell viability counter screen (AID 743033; note: nearly all actives have a fitted effect of over 45% in size)
[23] = qHTS assay to identify small molecule antagonists of the androgen receptor (AR) signaling pathway using the MDA cell line - cell viability counter screen (AID 743041; note: nearly all actives have a fitted effect of over 45% in size)
Summary of the method: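 Using the breast carcinoma line MDA-kb2 AR-luc, test chemicals were co-incubated with R1881 for 16 h; CellTiter-Fluor reagent, added at 15.5 h, provided a fluorescence measure of live cells.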

[24] = qHTS assay to identify small molecule antagonists of the thyroid receptor (TR) signaling pathway - cell viability counter screen (AID 743064); note: nearly all actives have a fitted effect of over 50% in size
Summary of the method: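 GH3.TRE-Luc rat pituitary cells dosed after 4 hr plating, co-stimulated with T3 at 1 nM final, incubated 23.5 h at 37 C. Viability measured in the same wells by CellTiter-Fluor fluorescence after 30 min further at 37 C.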

[25] = tested on: thyroid hormone receptor (rat, GH3 cells); test: qHTS assay to identify small molecule agonists of the thyroid receptor (TR) signaling pathway (AID 743066; calls by dose curve)
[26] = qHTS assay to identify small molecule antagonists of the estrogen receptor alpha (ER-alpha) signaling pathway - cell viability counter screen (AID 743074; calls by dose curve;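 note: HEK293 cells carrying ER-alpha-UAS-bla reporter stimulated with 17beta-estradiol; nearly all actives have a fitted effect of over 45% in size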)
[27] = target: Estrogen receptor (Homo sapiens) (UniProt P03372); test: qHTS assay to identify small molecule agonists of the estrogen receptor alpha (ER-alpha) signaling pathway (AID 743075; calls by dose curve;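 note: HEK293 GripTite cells with ER-alpha and UAS-driven beta-lactamase reporter; potency is the fitted concentration of half-maximal effect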)
[28] = target: Estrogen receptor (Homo sapiens) (UniProt P03372); test: qHTS assay to identify small molecule agonists of the estrogen receptor alpha (ER-alpha) signaling pathway using the BG1 cell line (AID 743079); note: potency is the fitted concentration of half-maximal effect; nearly all actives have a fitted effect of over 20% in size
[29] = qHTS assay to identify small molecule antagonists of the estrogen receptor alpha (ER-alpha) signaling pathway using the BG1 cell line - cell viability counter screen (AID 743081);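 note: compound given together with 17beta-estradiol as the ER stimulus; series mostly up to about 70 µM; nearly all actives have a fitted effect of over 45% in size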
Aromatase (Homo sapiens) = Aromatase (Homo sapiens) (UniProt P11511); test: qHTS assay to identify aromatase inhibitors (AID 743083); note: series mostly up to about 70 µM; nearly all actives have a fitted effect of over 55% in size
[30] = qHTS assay to identify aromatase inhibitors - cell viability counter screen (AID 743084);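 note: cells stimulated with testosterone during compound exposure; nearly all actives have a fitted effect of over 55% in size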
[31] = qHTS assay to identify small molecule that activate the aryl hydrocarbon receptor (AhR) signaling pathway - cell viability counter screen (AID 743086)
Summary of the method: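 Cytotoxicity counter screen: CellTiter-Fluor signal (30 min, 37 C) in 4000 HepG2 cells/well carrying the DRE-luciferase reporter, following 24 h compound exposure at 37 C.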

[32] = target: Peroxisome proliferator-activated receptor gamma (Homo sapiens) (UniProt P37231); test: qHTS assay to identify small molecule agonists of the peroxisome proliferator-activated receptor gamma (PPARg) signaling pathway (AID 743094; active = well fitted activation curve with a large enough effect in the signal ratio in the repeat runs, not every such curve was filed as active; inconclusive = weak or mixed curves, or effect the other way; inactive = no such curve, though single readings can be large or run the other way; the % refers to the signal ratio)
Summary of the method: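 Reporter activation was scored by fluorescence of cleaved LiveBLAzer B/G substrate (1 h, room temperature) in PPARg-bla HEK293H cells previously treated 17 h at 37C with DMSO-dissolved compounds.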

Measured: Potency

Chain of Acetylcholinesterase (Homo sapiens) (P22303 whole entry, looked up): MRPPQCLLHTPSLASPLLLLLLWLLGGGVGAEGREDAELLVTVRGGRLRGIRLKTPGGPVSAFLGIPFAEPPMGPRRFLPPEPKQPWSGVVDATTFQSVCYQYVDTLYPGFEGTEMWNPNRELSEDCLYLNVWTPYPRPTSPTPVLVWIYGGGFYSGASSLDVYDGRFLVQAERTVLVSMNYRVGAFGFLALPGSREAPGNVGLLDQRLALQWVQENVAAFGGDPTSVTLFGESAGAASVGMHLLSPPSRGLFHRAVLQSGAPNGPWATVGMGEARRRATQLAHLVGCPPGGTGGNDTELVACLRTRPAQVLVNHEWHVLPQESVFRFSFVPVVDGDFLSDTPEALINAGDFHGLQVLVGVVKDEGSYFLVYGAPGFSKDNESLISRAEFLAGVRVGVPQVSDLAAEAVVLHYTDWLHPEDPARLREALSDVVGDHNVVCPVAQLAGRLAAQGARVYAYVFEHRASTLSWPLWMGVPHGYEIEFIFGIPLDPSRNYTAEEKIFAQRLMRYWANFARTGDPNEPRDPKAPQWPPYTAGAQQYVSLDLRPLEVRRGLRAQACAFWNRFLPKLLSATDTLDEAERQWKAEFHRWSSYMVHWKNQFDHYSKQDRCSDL
Chain of Glucocorticoid receptor (Homo sapiens) (P04150 whole entry, looked up): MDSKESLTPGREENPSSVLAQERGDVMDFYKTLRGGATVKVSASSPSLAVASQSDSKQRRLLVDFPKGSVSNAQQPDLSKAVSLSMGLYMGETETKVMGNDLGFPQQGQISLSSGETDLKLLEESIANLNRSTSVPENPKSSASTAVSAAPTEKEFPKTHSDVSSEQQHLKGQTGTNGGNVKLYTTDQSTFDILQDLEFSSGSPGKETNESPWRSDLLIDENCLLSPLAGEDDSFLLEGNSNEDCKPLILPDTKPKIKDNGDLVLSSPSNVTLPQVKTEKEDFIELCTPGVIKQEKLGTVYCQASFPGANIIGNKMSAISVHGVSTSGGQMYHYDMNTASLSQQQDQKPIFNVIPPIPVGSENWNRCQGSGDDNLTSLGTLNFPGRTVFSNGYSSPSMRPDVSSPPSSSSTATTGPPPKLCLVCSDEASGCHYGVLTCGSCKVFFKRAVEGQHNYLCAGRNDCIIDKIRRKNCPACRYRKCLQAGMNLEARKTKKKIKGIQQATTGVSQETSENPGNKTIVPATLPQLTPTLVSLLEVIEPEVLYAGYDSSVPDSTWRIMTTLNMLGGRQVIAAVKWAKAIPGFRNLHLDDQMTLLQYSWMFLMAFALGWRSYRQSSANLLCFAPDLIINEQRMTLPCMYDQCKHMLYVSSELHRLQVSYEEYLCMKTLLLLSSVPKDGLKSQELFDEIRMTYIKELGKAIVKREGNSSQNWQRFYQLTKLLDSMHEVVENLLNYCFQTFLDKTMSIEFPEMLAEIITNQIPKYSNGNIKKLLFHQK
Chain of Aryl hydrocarbon receptor (Homo sapiens) (P35869 whole entry, looked up): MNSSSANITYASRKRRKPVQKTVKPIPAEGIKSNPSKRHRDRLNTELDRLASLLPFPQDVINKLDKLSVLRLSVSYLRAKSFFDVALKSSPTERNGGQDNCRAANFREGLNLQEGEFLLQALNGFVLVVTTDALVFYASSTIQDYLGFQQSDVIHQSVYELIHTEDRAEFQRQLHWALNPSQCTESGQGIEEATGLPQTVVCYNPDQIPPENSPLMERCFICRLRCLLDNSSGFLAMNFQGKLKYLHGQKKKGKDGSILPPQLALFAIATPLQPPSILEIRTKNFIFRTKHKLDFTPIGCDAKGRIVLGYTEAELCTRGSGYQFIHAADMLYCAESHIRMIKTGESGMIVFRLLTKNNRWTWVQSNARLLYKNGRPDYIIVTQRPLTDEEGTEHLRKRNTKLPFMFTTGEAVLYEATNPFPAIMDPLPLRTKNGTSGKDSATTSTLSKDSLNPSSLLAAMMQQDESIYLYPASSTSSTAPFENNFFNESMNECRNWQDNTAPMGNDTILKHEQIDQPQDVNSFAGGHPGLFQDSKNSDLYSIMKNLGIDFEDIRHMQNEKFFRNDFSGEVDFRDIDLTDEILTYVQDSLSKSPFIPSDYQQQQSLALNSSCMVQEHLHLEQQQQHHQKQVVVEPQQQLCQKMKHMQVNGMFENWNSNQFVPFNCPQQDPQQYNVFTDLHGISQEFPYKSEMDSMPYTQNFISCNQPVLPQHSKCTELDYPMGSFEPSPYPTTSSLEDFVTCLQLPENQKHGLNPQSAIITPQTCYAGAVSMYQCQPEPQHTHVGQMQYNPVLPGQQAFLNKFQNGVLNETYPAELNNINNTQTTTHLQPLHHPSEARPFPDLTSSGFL
Chain of Estrogen receptor (Homo sapiens) (P03372 whole entry, looked up): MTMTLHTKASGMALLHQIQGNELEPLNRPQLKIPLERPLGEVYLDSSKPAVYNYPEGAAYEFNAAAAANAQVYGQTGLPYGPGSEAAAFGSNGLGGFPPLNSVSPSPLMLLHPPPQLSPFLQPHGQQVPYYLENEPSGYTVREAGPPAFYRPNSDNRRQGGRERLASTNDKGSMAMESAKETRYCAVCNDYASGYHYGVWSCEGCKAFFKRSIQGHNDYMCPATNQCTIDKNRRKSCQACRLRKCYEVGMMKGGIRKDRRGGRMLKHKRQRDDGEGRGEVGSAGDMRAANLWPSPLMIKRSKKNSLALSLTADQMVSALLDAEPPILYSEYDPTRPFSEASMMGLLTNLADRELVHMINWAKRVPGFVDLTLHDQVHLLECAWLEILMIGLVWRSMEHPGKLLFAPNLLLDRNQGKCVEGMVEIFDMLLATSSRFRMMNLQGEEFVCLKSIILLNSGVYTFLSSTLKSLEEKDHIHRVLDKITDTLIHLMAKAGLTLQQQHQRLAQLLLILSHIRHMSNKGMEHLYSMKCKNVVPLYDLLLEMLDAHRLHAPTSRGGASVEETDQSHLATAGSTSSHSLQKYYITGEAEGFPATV
Chain of Peroxisome proliferator-activated receptor gamma (Homo sapiens) (P37231 whole entry, looked up): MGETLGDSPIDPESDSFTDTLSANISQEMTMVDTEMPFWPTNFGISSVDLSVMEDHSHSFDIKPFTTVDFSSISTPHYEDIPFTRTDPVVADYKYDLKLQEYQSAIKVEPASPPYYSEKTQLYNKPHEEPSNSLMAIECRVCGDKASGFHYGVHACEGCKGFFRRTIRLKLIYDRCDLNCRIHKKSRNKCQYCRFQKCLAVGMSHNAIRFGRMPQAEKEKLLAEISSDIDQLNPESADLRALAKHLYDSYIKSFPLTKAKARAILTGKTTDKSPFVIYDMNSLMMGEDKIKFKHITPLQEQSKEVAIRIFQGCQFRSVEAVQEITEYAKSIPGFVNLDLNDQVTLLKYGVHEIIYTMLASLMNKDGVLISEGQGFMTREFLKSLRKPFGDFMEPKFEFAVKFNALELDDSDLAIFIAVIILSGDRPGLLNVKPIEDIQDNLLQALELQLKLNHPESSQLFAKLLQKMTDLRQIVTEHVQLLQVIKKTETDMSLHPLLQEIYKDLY
Chain of Aromatase (Homo sapiens) (P11511 whole entry, looked up): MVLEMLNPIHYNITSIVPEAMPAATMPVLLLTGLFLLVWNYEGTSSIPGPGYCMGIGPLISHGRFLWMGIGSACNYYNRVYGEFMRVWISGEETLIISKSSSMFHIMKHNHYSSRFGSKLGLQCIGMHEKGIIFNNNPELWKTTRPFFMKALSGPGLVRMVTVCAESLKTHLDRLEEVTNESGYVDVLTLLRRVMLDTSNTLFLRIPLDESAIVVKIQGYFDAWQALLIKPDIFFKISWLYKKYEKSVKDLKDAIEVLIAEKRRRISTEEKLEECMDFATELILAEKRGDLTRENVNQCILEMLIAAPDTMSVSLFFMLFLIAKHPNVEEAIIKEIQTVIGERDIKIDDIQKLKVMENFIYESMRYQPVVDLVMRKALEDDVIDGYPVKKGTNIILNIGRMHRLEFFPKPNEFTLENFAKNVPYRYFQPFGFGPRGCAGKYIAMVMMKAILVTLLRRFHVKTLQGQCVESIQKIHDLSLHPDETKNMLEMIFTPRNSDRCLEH

NC(=O)Nc1ccc(Cl)c(Cl)c1
inactive: [1] | [2]

CCCC[N+](C)(CCCC)CCCC
inactive: [1] | [2]

COc1cc(C(=O)NC2CCN(C)CC2)ccc1Nc1ncc2c(n1)N(C1CCCC1)CC(F)(F)C(=O)N2C
active: [1] 11.6 µM
inactive: [2]

C[C@@H]1O[C@@H]1P(=O)(O)O
inactive: [3]

C[C@]12CC[C@H]3[C@@H](CCC4=CC(=O)CC[C@@]43C)[C@@H]1CC[C@@H]2OC(=O)CCc1ccccc1
active: [19] 6.16 µM | [20] 8.63 µM | [21] 8.63 µM | [27] 3.89 µM [inconclusive] | [28] 0.0306 µM
inactive: [4] | [5] | [6] | [7] | [8] | [9] | [10] | [11] | [12] | [13] | [14] | [15] | [16] | [17] | [18] | [22] | [23] | [24] | [25] | [26] | [29] | Aromatase (Homo sapiens) | [30] | [3] | [31] | [32]
